# CYP2C19 activ – cytochrome P450 2C19 (human) activation | recombinant CYP2C19, luciferin-H EGE luminescence; stronger effect = higher value; 0 = fully inhibited enzyme, 1 = untreated enzyme | activation factor at 5 µM | P33261 | 96,000 tested, under 10 active;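 active means activation factor of at least 2 at 5 µM in the primary screen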
# CYP2C9 act – CYP2C9 (human) activation. P11712. recombinant CYP2C9, luciferin-H conversion, luminescence; stronger effect = higher value; factor 1 = untreated enzyme, 0 = blocked. activation factor at 5 µM. actives 1.4% (n = 96,000). AID 1024;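 active means activation factor of 2 or more for CYP2C9 at a 5 µM dose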
# Cav32 inh – inhibitors of human Cav3.2 T-type calcium channel. Cav3.2-expressing cells, Fluo-4 calcium fluorescence FDSS; stronger effect = lower value. B-score at 10 µM. actives 4% (n = 100,000);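 active means single-dose well whose peak fluorescence ratio is a statistical outlier from its plate by either plate-standardised score or position-corrected B-score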
# CYP2C19 inhib – blocks human cytochrome P450 2C19. P33261. CYP2C19 Supersomes, luciferin-H EGE luminescence, 30 min. inhibition, % at 5 µM. actives 21% (n = 96,000);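 active means CYP2C19 inhibition above a set limit at 5 µM in the primary screen, cut at about 50% in these data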
# CYP2C9 inh – inhibitors of human CYP2C9; CYP2C9 Supersomes, luciferin-H conversion, luminescence; actives 20% (n = 96,000); P11712; inhibition, % at 5 µM; AID 777;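 active means blocking of liver enzyme CYP2C9 beyond about 50% at 5 µM, limit read from the data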
# Numbers stand for hits; i = inactive; nt = no result given. Shown are actives, neighbours in structure and some others; about 27% of the full set was active somewhere.
SMILES,CYP2C19 activ,CYP2C9 act,Cav32 inh,CYP2C19 inhib,CYP2C9 inh
Cc1cccc(N2CCN(C(=O)Cc3ccc(Br)cc3)CC2)c1C,i,i,i,70.5,i
CC(/C=N/NC(=O)c1ccncc1)=C\c1ccccc1,i,i,i,81,79
N#Cc1nc(COc2ccc(F)cc2)oc1N1CCC(Cc2ccccc2)CC1,i,i,nt,i,70.1
O=C(c1cc(C2CC2)on1)N1CCOCC1,i,i,i,i,i
Cc1cc(C)nc(SCc2nnc(SCC(=O)Nc3ccc(Cl)c(C(F)(F)F)c3)o2)n1,i,i,i,i,i
COC(=O)CC1Oc2ccc(C)cc2NC1=O (configuration not stated),i,i,i,i,i
COc1ccc(NS(=O)(=O)c2cc(C)ccc2C)cc1,i,i,i,82,72
Cc1ccc(CCNC(=O)C2CCC(=O)N2Cc2cccnc2)cc1 (configuration not stated),i,i,i,59,i
CSc1ccc(/C=N/n2c(C)cc(C)cc2=O)cc1,i,i,i,i,i
COC(=O)C(NC(=O)C(C)Oc1ccccc1)C(C)C (configuration not stated),i,i,i,i,i
CC1CCCC(NC(=O)Nc2cccs2)C1C (configuration not stated),i,i,i,i,i
Cc1ccc(C(=O)CC(=O)c2cc(Cl)ccc2O)cc1,i,i,i,i,i
CCOC(=O)c1sc(C)c2c1NC(C)(c1cccs1)NC2=O (configuration not stated),i,i,i,i,62.7
CCCCOc1ccc(N2C(=O)CC(NCCc3ccc(S(N)(=O)=O)cc3)C2=O)cc1 (configuration not stated),i,i,i,i,i
CC(C(=O)NCCC1=CCCCC1)N1C(=O)c2ccccc2C1=O (configuration not stated),i,i,i,i,i
CCOc1ccc(C(=O)OCC(=O)NCc2ccco2)cc1OCC,i,i,i,69.6,i
CCOC(=O)c1ccccc1NC(=O)Nc1ccc(OC)c(OC)c1,i,i,i,i,i
COc1cc(/C=C/C(=O)N2CCN(CC(O)COc3ccccc3)CC2)cc(OC)c1OC (configuration not stated),i,i,i,i,i
O=C(NCCc1ccccc1)[C@@H]1CC=C[C@@H]2CCN(Cc3ccccc3)C(=O)[C@@H]21,nt,nt,i,nt,nt
COc1ccc(-c2cc(-c3cc(OC)ccc3O)[nH]n2)cc1,i,i,-4.5,i,i
O=C(Cn1nc(-c2ccccc2)c2ccccc2c1=O)Nc1cccnc1,i,i,i,i,72
CCOC(=O)c1[nH]c(COC(=O)CCOc2ccccc2OC)c(C(=O)OCC)c1C,i,i,i,i,i
O=C(NC(=S)Nc1ccc(N2CCCCC2)cc1)c1cccs1,i,i,i,i,i
COc1ccc(C(CCN2CCOCC2)c2c(OC)cc(OC)c3c(C)cc(=O)oc23)cc1 (configuration not stated),nt,nt,i,nt,nt
Cn1c(=O)c2c(SCC(=O)N3CCN(c4ccccc4)CC3)nc(C3CC3)nc2n(C)c1=O,nt,nt,i,nt,nt
SMILES,CYP2C19 activ,CYP2C9 act,Cav32 inh,CYP2C19 inhib,CYP2C9 inh
Clc1ccc(OCCCNCc2ccccc2)c(Br)c1,i,i,i,63,i
Cc1ccc(C(=O)Cn2nnc3ccccc32)cc1,i,i,i,i,i
Cn1cccc1C(=O)OCc1csc(-c2ccccc2)n1,i,i,i,i,i
CC(C)CC(=O)O/N=C1\C(=O)N(Cc2ccc(Cl)cc2)c2ccc([N+](=O)[O-])cc21,i,i,i,64.7,58.0
Cc1ccc(-n2ncc(-c3nnc(SCC(=O)NC4CCCC4)o3)c2N)cc1C,i,i,i,i,i
COc1ccccc1N1CCN(C(=O)c2ccncc2)CC1,i,i,i,100,86
Cc1cccc(NC(=O)CN(C)S(=O)(=O)c2ccc(Br)cc2)n1,i,i,i,96,i
Cc1cc(NC(=O)CSc2nc3ccccc3s2)no1,i,i,i,i,i
Cc1ccc(C)c(NC(=S)NNC(=O)c2csc3c2CCCC3)c1,i,i,-5.31,i,i
C=CCOC(=O)C1=C[C@@H](c2ccc(C(F)(F)F)cc2)[C@H](CCCO)[C@@H](OCC)O1,nt,nt,i,nt,nt
Cc1ccc(-c2ccc(/C=N/n3cnnc3)o2)cc1Cl,i,i,i,64,61
